# Test results taken from PMC3218832.
# Biological target: T1, p52p52 homodimer (Homo sapiens, UniProt Q00653 4-332)
# T1 sequence: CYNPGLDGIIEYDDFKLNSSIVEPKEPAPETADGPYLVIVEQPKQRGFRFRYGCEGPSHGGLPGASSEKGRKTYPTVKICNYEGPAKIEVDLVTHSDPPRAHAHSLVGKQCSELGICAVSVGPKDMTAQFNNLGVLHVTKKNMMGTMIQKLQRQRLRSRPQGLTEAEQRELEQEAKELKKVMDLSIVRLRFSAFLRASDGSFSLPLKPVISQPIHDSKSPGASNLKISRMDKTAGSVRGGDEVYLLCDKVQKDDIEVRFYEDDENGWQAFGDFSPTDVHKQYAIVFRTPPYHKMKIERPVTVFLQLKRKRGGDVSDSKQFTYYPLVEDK
# Assay: protein binding microarray; high values mean tight binding
# Conditions: dsDNA, one strand shown
row,Sequence,binding signal [z-score]
1,CAAAAGACCCT,-0.0206
2,AGGTTCATCCC,-0.0688
3,CGAAGCTTCCC,-0.466
4,AGAGAGGTCCT,-0.36
5,CGATATTTCCT,-0.405
6,CAAGAACCCCC,1.21
7,GGAGGAGTCCC,0.586
8,CAAGTAATCCC,-0.0587
9,GGGATGCCCCT,2.65
10,AGATTTATCCC,-0.0792
11,GAGAGACTCCT,-0.793
12,GAGAATACCCC,0.914
13,AGATTGACCCT,-0.42
14,AGGGGAGTCCT,1.64
15,CAGGGGATCCC,1.66
16,AAGGTGTCCCT,0.895
17,CGGGGAATCCC,3.13
18,GAGGGCACCCT,-0.651
19,CAGAATACCCT,0.546

row,Sequence,binding signal [z-score]
1,AGGAGGATCCT,-0.694
2,AGAAAAGCCCC,2.07
3,GAAGGGCTCCC,-0.651
4,CAAAAGTTCCC,0.496
5,GGGATCGTCCT,0.0256
6,CGAGGGTTCCC,-0.304
7,CAATAACTCCC,0.0211
8,AAGAGGTTCCT,-0.462
9,CAGTGAACCCC,-0.201
10,AAAATCGCCCT,-0.395
11,GAATAAGTCCC,0.974
12,AAGGACTCCCC,0.493
13,GAGGGCATCCC,-0.256
14,AAAGTTACCCT,0.376
15,GAGTGCTTCCC,-0.0563
16,AAGTGAACCCT,-0.646
17,GAGGGTTCCCT,-0.121
18,CAGATAGCCCT,-0.544
19,GGAGAAACCCT,0.127

# Biological target: RELA (p65) subunit of heterodimer;p50 subunit (Homo sapiens;Homo sapiens, UniProt Q04206;P19838 1-307;7-356)
# Assay: as above
# Conditions: dsDNA, one strand shown
# Chain of RELA (p65) subunit of heterodimer;p50 subunit (Q04206 1-307, chain 1 of 2): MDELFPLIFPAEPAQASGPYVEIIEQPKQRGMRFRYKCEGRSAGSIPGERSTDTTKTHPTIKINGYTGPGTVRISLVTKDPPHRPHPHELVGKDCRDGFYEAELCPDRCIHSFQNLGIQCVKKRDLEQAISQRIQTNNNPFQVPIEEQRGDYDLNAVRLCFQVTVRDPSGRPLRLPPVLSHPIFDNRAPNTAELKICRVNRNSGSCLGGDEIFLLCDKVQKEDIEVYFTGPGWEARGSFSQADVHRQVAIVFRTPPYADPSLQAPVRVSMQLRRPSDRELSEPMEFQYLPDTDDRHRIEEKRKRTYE
# Chain of RELA (p65) subunit of heterodimer;p50 subunit (P19838 7-356, chain 2 of 2): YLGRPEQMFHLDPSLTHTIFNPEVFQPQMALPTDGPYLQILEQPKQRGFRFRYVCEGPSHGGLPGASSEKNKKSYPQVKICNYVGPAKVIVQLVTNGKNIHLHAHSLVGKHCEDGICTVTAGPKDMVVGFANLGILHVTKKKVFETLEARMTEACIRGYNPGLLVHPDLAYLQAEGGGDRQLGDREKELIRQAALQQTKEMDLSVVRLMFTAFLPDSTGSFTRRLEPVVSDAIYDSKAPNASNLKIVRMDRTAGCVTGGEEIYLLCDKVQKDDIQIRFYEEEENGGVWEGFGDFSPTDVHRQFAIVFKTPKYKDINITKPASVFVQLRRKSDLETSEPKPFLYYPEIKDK
row,Sequence,binding signal [z-score]
1,CAAAAGACCCT,0
2,AGGTTCATCCC,-0.431
3,CGAAGCTTCCC,-0.322
4,AGAGAGGTCCT,-0.866
5,CGATATTTCCT,-0.302
6,CAAGAACCCCC,1.6
7,GGAGGAGTCCC,0.889
8,CAAGTAATCCC,-0.365
9,GGGATGCCCCT,1.78
10,AGATTTATCCC,-0.321
11,GAGAGACTCCT,-1.01
12,GAGAATACCCC,1.24
13,AGATTGACCCT,-0.583
14,AGGGGAGTCCT,0.872
15,CAGGGGATCCC,1.73
16,AAGGTGTCCCT,0.784
17,CGGGGAATCCC,2.36
18,GAGGGCACCCT,-0.906
19,CAGAATACCCT,0.635

row,Sequence,binding signal [z-score]
1,AGGAGGATCCT,-0.999
2,AGAAAAGCCCC,1.57
3,GAAGGGCTCCC,-0.8
4,CAAAAGTTCCC,0.839
5,GGGATCGTCCT,-0.544
6,CGAGGGTTCCC,-0.206
7,CAATAACTCCC,0.38
8,AAGAGGTTCCT,-0.943
9,CAGTGAACCCC,-0.227
10,AAAATCGCCCT,-0.458
11,GAATAAGTCCC,1.43
12,AAGGACTCCCC,0.844
13,GAGGGCATCCC,-0.318
14,AAAGTTACCCT,0.371
15,GAGTGCTTCCC,-0.232
16,AAGTGAACCCT,-0.987
17,GAGGGTTCCCT,-0.238
18,CAGATAGCCCT,-0.662
19,GGAGAAACCCT,0.478
